VCAM1 pot = TNF alpha stimulated VCAM1 expression potentiation; HUVEC TNFa-stimulated VCAM-1 immunofluorescence, high-content imaging; scaled per plate to unstimulated/TNFa-only wells; hit rate 0.19% among 93,000; activation, % at 2 µM; AID 808;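 active means activation above the screen mean plus 3 SD, with well images confirming the hit on visual review, cut at about 28% in these data, passing the limit was not always enough; inconclusive means activation above that limit but images do not confirm it; inactive means activation not above that limit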;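 further: signal is the number of cytoplasmic VCAM-1 stained grains per positive cell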
VCAM1 pot confirm = enhancers of VCAM1 induction in HUVEC – imaging, triplicate retest, confirmation; AID 1034; HUVEC TNFa-stimulated VCAM-1 immunofluorescence imaging; 230 tested, under 10 active; shares compounds with VCAM1 pot; activation, % at 2 µM;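 active means activation above 30% in triplicate retests at 2 µM, then confirmed by visual review of the well images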
A number is an active result; 0 = inactive; ? = inconclusive. The entries come from a sample that favours hits as a whole.

SMILES | VCAM1 pot | others
COc1ccccc1-n1cnc2cc(NS(=O)(=O)c3ccc(Br)cc3)ccc21 | 0
COc1ccc(-c2nc(C#N)c(NCc3cccnc3)o2)cc1OC | 0
COc1ccc(CNC(=O)c2ccc(CN3CCOCC3)cc2)cc1 | 0
CN(C)S(=O)(=O)N(CCN1CCOCC1)Cc1ccccc1F | 45 | VCAM1 pot confirm=0
COCCNC(=O)c1ccccc1NC(=O)c1ccccc1N(C)S(=O)(=O)c1ccccc1 | 31.6 | VCAM1 pot confirm=0
COC(=O)C(C)Sc1nc(-c2ccc(OC)cc2)nc2c1c(=O)n(C)c(=O)n2C (configuration not stated) | 0
CC1=CC(C)(C)N2C(=O)C3(C(C#N)=C(N)Oc4cc(C)oc(=O)c43)c3cccc1c32 (configuration not stated) | 0
CCOc1cc(NC(=O)c2ccco2)c(OCC)cc1NC(=O)CCC(=O)NCc1cccnc1 | 0
CC1(C(=O)O)Cc2ccccc2C(=O)O1 (configuration not stated) | 0
COc1ccc(NC(=O)CSc2nccc(C)n2)cc1 | 0
CNc1nc(SCc2ccccc2)nc(N2CCOCC2)n1 | 0
COc1cccc(NC(=O)CSc2nc(N)cc(N)n2)c1 | 0
CCN(Cc1ccccc1)C(=O)Cn1c(=O)n(CC(=O)NCc2ccco2)c(=O)c2sccc21 | 0
COC(=O)c1ccccc1NC(NC(=O)c1ccco1)C(=O)c1ccc(C)cc1 (configuration not stated) | 0
N#Cc1ccccc1CSc1nc(N2CCCCC2)nc(N2CCCCC2)n1 | 0
CC(C)C(=O)Nc1ccc(C(=O)NNC(=O)NC2CCCCC2)cc1 | 0
O=C(Nc1ccc2nsnc2c1)NC1CCCCC1 | 57 | VCAM1 pot confirm=0
O=C(O)C1C2C=CC(C2)C1C(=O)N1CCN(C/C=C/c2ccccc2)CC1 (configuration not stated) | 0
Cc1ccc2c(c1)-c1ccccc1S(=O)(=O)N2 | 32 | VCAM1 pot confirm=0
CCOc1cc(S(=O)(=O)NC2CCCCCC2)ccc1F | 0
CCOC(=O)Cc1nnc(NC(=O)CC)s1 | 0
O=C(CN1C(=O)c2ccccc2C1=O)Nc1ccc(-c2nc3ccccc3o2)cc1 | 0
COc1ccc(OCCOC(=O)c2cccc(-n3cnnn3)c2)cc1 | 0
O=C(CSc1nc2ccccc2[nH]1)c1ccc2c(c1)OCO2 | 0
COC(=O)c1c(NC(=O)Cc2ccccc2)sc(C)c1C | 0
SMILES | VCAM1 pot | others
Cn1c(/C=N/n2cnnc2)nc2ccccc21 | ? | VCAM1 pot confirm=0
CCOC(=O)C(NC(C)=O)(N1CCc2ccccc2C1)C(F)(F)F (configuration not stated) | 0
CSc1nc(C)cc(SCC(=O)Nc2ccccc2)n1 | 56 | VCAM1 pot confirm=0
Cc1ccc(CNC(=O)CSc2ncccn2)cc1 | 0
O=C(NCCCCNC(=O)c1cccnc1)c1cccnc1 | ? | VCAM1 pot confirm=0
CCOC(=O)c1sc(NC(=O)/C=C/c2cnn(CC)c2C)c(C(=O)OCC)c1C | 0
COc1cccc(C2=NOC(C(=O)Nc3ccccc3SC)C2)c1 (configuration not stated) | 0
COc1cc(NC(=O)NS(=O)(=O)c2ccc(C)cc2)cc(OC)c1 | 60 | VCAM1 pot confirm=0
CCCn1nnnc1NC(=O)c1cccs1 | 0
O=C(CSc1nnnn1-c1ccc2c(c1)OCO2)NCc1ccccc1 | 0
Cc1nc2ncnn2c(N2CCN(C(=O)Cc3cccs3)CC2)c1C | 0
Cc1cc(C)c(C#N)c(=N)o1 | 0
CCN(CC)C(=O)N1CCC(NC(=O)c2ccc(C(C)(C)C)cc2)CC1 | 0
Cn1c(NCc2c[nH]c3ccccc23)nc2ccccc21 | 0
CCc1ccccc1NC(=O)c1nnn(CC(=O)Nc2cccc(C)c2C)c1N | 0
CC(CO)Nc1nc(SCc2ccccc2)nc2sc3c(c12)CCC3 (configuration not stated) | 0
CCOC(=O)CNC(=O)CNC(=O)Cn1ccc2ccccc2c1=O | 0
CC(=NCCCNC1CCCCC1)C1=C(O)CC(C)(C)CC1=O | ? | VCAM1 pot confirm=0
CCc1nnc(SCC(=O)N2CCCc3ccccc32)nc1CC | ? | VCAM1 pot confirm=0
COc1ccc(CN(C(=O)CNC(=O)c2ccco2)C(C(=O)NC2CCCC2)c2ccco2)cc1 (configuration not stated) | 0
CCOC(=O)c1cc(C#N)c(N2CCCC2)nc1-c1ccccc1 | 0
O=C(Cn1nc(Cc2ccncc2)c2ccccc2c1=O)N1CCc2ccccc2C1 | 0
Cc1cccc(C)c1NS(=O)(=O)c1ccc(F)cc1 | 0
COC(=O)Nc1c(C)nn(Cc2ccccc2C)c1C | 0
Cc1cc(C(=O)CSc2nnc(Cc3ccccc3)o2)c(C)n1Cc1ccc2c(c1)OCO2 | 53.5 | VCAM1 pot confirm=0
COCCOC(=O)C1=C(C)OC(N)=C(C#N)C1c1ccc2c(c1)OCO2 (configuration not stated) | ? | VCAM1 pot confirm=0
COc1ccc(CSc2nc3ccccc3[nH]2)cc1 | 0
COc1ccccc1NC(=S)NC(=O)CC(C)C | 0
COc1ccc(CSc2nnnn2C)cc1F | 0
N#CC1=C(N)OC2=C(C(=O)CCC2)C1C1C=CCCC1 (configuration not stated) | 0
